In PubChem BioAssay (NCI):
The panel holds about 79,000 compounds, 15% with a hit somewhere; the sample as a whole holds those more often. Activity calls are given as the source filed them. Cut-off read from the data, not from the text of the source: active = growth inhibition above about 70%; inactive = the rest.

Assays:
[1] = NCI Yeast Anticancer Drug Screen. Data for the rad52 strain (AID 147);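 note: 0% = growth of vehicle-treated control cultures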; details: S. cerevisiae rad52 mutant growth inhibition, active compounds read high
In short: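 Genetically altered yeast (DNA damage repair defect) treated with compound; inhibition calculated relative to vehicle.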

[2] = NCI Yeast Anticancer Drug Screen. Data for the wt1 strain (AID 149);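 note: 0% = growth of vehicle-treated wt1 cultures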; details: S. cerevisiae wt1 strain (SPY 50644) growth inhibition, active compounds read high
In short: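 wt1 strain grown with compound or vehicle; inhibition taken from the growth difference.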

[3] = NCI Yeast Anticancer Drug Screen. Data for the rad50EPP+ strain (AID 151);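 note: 0% = growth of vehicle-treated control cultures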; details: S. cerevisiae rad50 mutant strain, active compounds read high
In short: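 Strain rad50EPP+; compound exposure; % growth inhibition vs vehicle.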

[4] = NCI Yeast Anticancer Drug Screen. Data for the mgt1 strain (AID 153); details: S. cerevisiae mgt1 mutant growth inhibition, active compounds read high
In short: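 Read-out: yeast growth inhibition vs vehicle control. Strain mgt1, drawn from a panel altered in DNA damage repair or cell cycle control.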

[5] = NCI Yeast Anticancer Drug Screen. Data for the rad50 strain (AID 155);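 note: 0% = growth of vehicle-only cultures of the same strain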; details: S. cerevisiae rad50 strain growth inhibition, active compounds read high
In short: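 DNA repair mutant yeast, compound exposure, growth read-out; inhibition is taken relative to vehicle.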

[6] = NCI Yeast Anticancer Drug Screen. Data for the mec2-1 strain (AID 157); details: S. cerevisiae mec2-1 strain, active compounds read high
In short: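 Cells of the genetically defined mec2-1 yeast strain are incubated with test compound. Inhibition of growth is calculated against vehicle-treated controls.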

[7] = NCI Yeast Anticancer Drug Screen. Data for the rad14 strain (AID 159);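 note: 0% = growth of vehicle-treated control cultures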; details: S. cerevisiae rad14 strain growth inhibition, active compounds read high
In short: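 DNA repair-defective yeast, compound-exposed; % growth inhibition derived by comparison with vehicle-treated controls.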

[8] = NCI Yeast Anticancer Drug Screen. Data for the sgs1 mgt1 strain (AID 161);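 note: 0% = growth of cultures given vehicle only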; details: S. cerevisiae sgs1 mgt1 strain, active compounds read high
In short: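 Mutant yeast exposed to compound; growth scored against vehicle-only wells.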

[9] = NCI Yeast Anticancer Drug Screen. Data for the CLN2oe strain (AID 163);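 note: 0% = growth of vehicle-only control cultures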; details: S. cerevisiae CLN2oe strain, active compounds read high
In short: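 Strain altered in cell-cycle control, incubated with compound; growth compared to solvent-treated controls.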

[10] = NCI Yeast Anticancer Drug Screen. Data for the cln2 rad14 strain (AID 165);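 note: 0% = growth equal to vehicle treated cultures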; details: S. cerevisiae cln2 rad14 strain, active compounds read high
In short: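 The screen exposed genetically defined yeast (cln2 rad14) to test compounds and scored growth inhibition relative to vehicle-treated controls.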

[11] = NCI Yeast Anticancer Drug Screen. Data for the bub3 strain (AID 167); details: S. cerevisiae bub3 mutant strain, active compounds read high
In short: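 In this screen, a yeast mutant lacking normal mitotic checkpoint function is challenged with compound. Relative growth versus vehicle gives the inhibition value.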

[12] = NCI Yeast Anticancer Drug Screen. Data for the wt2 strain (AID 169);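 note: 0% = growth of vehicle-treated yeast cultures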; details: S. cerevisiae wt2 strain growth inhibition, active compounds read high
In short: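 Steps: yeast strain treated with compound; growth recorded; inhibition calculated relative to cultures given vehicle alone.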

[13] = NCI Yeast Anticancer Drug Screen. Data for the mlh1 strain (AID 171);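 note: 0% = growth of vehicle-treated control cultures of the same strain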; details: S. cerevisiae mlh1 strain growth inhibition, active compounds read high
In short: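 Yeast screen: mutant strain plus compound, growth scored against vehicle control wells.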

[14] = NCI Yeast Anticancer Drug Screen. Data for the sgs1 strain (AID 173);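 note: 0% = growth of vehicle-only control cultures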; details: S. cerevisiae sgs1 mutant, active compounds read high
In short: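 Inhibition of yeast growth served as the measure. The mutant strain was treated with each compound, and growth was normalised to cultures receiving vehicle alone.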

[15] = NCI Yeast Anticancer Drug Screen. Data for the mlh1 rad18 strain (AID 175); details: S. cerevisiae mlh1 rad18 strain growth inhibition, active compounds read high
In short: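 Compound-treated yeast growth, normalised to vehicle controls. Strain bears defined DNA repair mutations.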

[16] = NCI Yeast Anticancer Drug Screen. Data for the rad18 strain (AID 177); details: S. cerevisiae rad18 mutant growth inhibition, active compounds read high
In short: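 Inhibition values reflect reduced yeast growth compared with vehicle-treated controls, using a strain engineered with a DNA damage repair defect.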

[17] = at 5.0 µM (retest, dose inferred, filed as 0.5)
[18] = at 50.0 µM (retest, dose inferred, filed as 5.0)

Measured: growth inhibition

COC1=CCC23C(=O)C=CC(=O)C2(C1)C(=O)c1ccccc1C3=O (stereo not drawn)
inactive: [1]; at 1.2 µM -40% | [1]; at 3.7 µM -35% | [1]; at 11.0 µM 12% | [1]; at 33.0 µM 54% | [2]; at 1.2 µM -34% | [2]; at 3.7 µM -24% | [2]; at 11.0 µM -16% | [2]; at 33.0 µM -1% | [3]; at 1.2 µM 19% | [3]; at 3.7 µM 17% | [3]; at 11.0 µM 25% | [3]; at 33.0 µM 30% | [3]; at 100.0 µM 62% | [4]; at 1.2 µM -24% | [4]; at 3.7 µM -14% | [4]; at 11.0 µM 6% | [4]; at 33.0 µM 40% | [5]; at 1.2 µM -27% | [5]; at 3.7 µM -47% | [5]; [17] 19% | [5]; at 11.0 µM 12% | [5]; at 33.0 µM 52% | [5]; at 50.0 µM 65.8% | [6]; at 1.2 µM 8% | [6]; at 3.7 µM -4% | [6]; [17] 20% | [6]; at 11.0 µM -11% | [6]; at 33.0 µM 34% | [6]; at 50.0 µM 55.5% | [7]; at 1.2 µM -24% | [7]; at 3.7 µM 2% | [7]; at 11.0 µM 1% | [7]; at 33.0 µM 50% | [8]; [17] -2% | [9]; at 1.2 µM 17% | [9]; at 3.7 µM 8% | [9]; at 11.0 µM 18% | [9]; at 33.0 µM 38% | [10]; [17] 0% | [10]; [18] -49% | [10]; at 50.0 µM 36.5% | [11]; at 1.2 µM -30% | [11]; at 3.7 µM -38% | [11]; [17] 2% | [11]; at 11.0 µM -29% | [11]; at 33.0 µM 15% | [12]; at 1.2 µM -11% | [12]; at 3.7 µM -5% | [12]; at 11.0 µM 23% | [12]; at 33.0 µM 40% | [13]; at 1.2 µM -11% | [13]; at 3.7 µM -25% | [13]; at 11.0 µM -2% | [13]; at 33.0 µM 54% | [14]; at 1.2 µM 10% | [14]; at 3.7 µM -6% | [14]; at 11.0 µM 24% | [14]; at 33.0 µM 61% | [15]; [17] 26% | [15]; at 50.0 µM 68.2% | [16]; at 1.2 µM -21% | [16]; at 3.7 µM -20% | [16]; at 11.0 µM 32% | [16]; at 33.0 µM 44%
active: [1]; at 100.0 µM 89% | [2]; at 100.0 µM 93% | [4]; at 100.0 µM 93% | [5]; [18] 72% | [5]; at 100.0 µM 87% | [6]; [18] 88% | [6]; at 100.0 µM 91% | [7]; at 100.0 µM 92% | [8]; [18] 76% | [8]; at 50.0 µM 74.7% | [9]; at 100.0 µM 92% | [11]; [18] 78% | [11]; at 50.0 µM 74.4% | [11]; at 100.0 µM 91% | [12]; at 100.0 µM 93% | [13]; at 100.0 µM 95% | [14]; at 100.0 µM 93% | [15]; [18] 84% | [16]; at 100.0 µM 83%

CCC(/C=C/c1ccccc1)=N\Nc1ccc(Cl)c(Cl)c1
inactive: [1]; at 1.2 µM 7% | [1]; at 3.7 µM 11% | [1]; at 11.0 µM 17% | [2]; at 1.2 µM 0% | [2]; at 3.7 µM -3% | [2]; at 11.0 µM -4% | [2]; at 33.0 µM 24% | [3]; at 1.2 µM 9% | [3]; at 3.7 µM 20% | [3]; at 11.0 µM 28% | [3]; at 33.0 µM 29% | [3]; at 100.0 µM 29% | [4]; at 1.2 µM -3% | [4]; at 3.7 µM 4% | [4]; at 11.0 µM -4% | [4]; at 33.0 µM -3% | [5]; at 1.2 µM 26% | [5]; at 3.7 µM 36% | [5]; [17] 7% | [5]; at 11.0 µM 22% | [6]; at 1.2 µM -2% | [6]; at 3.7 µM -1% | [6]; [17] -1% | [6]; at 11.0 µM -5% | [6]; at 33.0 µM 22% | [7]; at 1.2 µM 2% | [7]; at 3.7 µM 0% | [7]; at 11.0 µM -6% | [7]; at 33.0 µM 10% | [8]; [17] 3% | [9]; at 1.2 µM -2% | [9]; at 3.7 µM -8% | [9]; at 11.0 µM -9% | [9]; at 33.0 µM 36% | [10]; [17] 1% | [11]; at 1.2 µM -2% | [11]; at 3.7 µM 2% | [11]; [17] 2% | [11]; at 11.0 µM 14%
active: [1]; at 33.0 µM 87% | [1]; at 100.0 µM 92% | [2]; at 100.0 µM 93% | [4]; at 100.0 µM 95% | [5]; at 33.0 µM 89% | [5]; [18] 89% | [5]; at 50.0 µM 95.5% | [5]; at 100.0 µM 91% | [6]; [18] 81% | [6]; at 50.0 µM 72.5% | [6]; at 100.0 µM 92% | [7]; at 100.0 µM 94% | [8]; [18] 74% | [8]; at 50.0 µM 82.5% | [9]; at 100.0 µM 89% | [10]; [18] 71% | [10]; at 50.0 µM 85.7% | [11]; at 33.0 µM 85% | [11]; [18] 93% | [11]; at 50.0 µM 94.3% | [11]; at 100.0 µM 91%
